Results taken from PMC7862700, “An all-to-all approach to the identification of sequence-specific readers for epigenetic DNA modifications on cytosine”.

How the values were obtained:
Test in all cases: DAPPL (digital affinity profiling via proximity ligation, sequencing); 10 mM Tris-HCl pH 7.5, 50 mM NaCl, 1 mM DTT, 4% glycerol, room temperature, 30 min; GST-TFs on glutathione beads, 16-mer random dsDNA library, 0.1% formaldehyde crosslink after washing; high values mean tight binding
[1] = biological target: T1, FEV (Homo sapiens, UniProt Q99581 1-238); conditions: protein: recombinant; tags: N-terminal GST; dsDNA, one strand shown
T1 sequence: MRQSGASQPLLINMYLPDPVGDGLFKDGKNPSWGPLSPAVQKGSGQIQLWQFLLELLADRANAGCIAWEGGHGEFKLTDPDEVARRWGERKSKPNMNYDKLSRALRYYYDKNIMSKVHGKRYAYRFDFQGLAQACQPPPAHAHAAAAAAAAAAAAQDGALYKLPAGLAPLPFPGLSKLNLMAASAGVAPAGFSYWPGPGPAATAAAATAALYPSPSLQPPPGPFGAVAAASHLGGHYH
Summary of the method: (§1)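 Binding signal is each hexamer's read frequency for a factor divided by its frequency in the tag-only sample. The factors were GST-fused human transcription factors from yeast, captured on glutathione beads, DNA-barcoded and pooled with that sample. Pools were incubated with 200 nmole of a random double-stranded 16-mer DNA library in Tris/NaCl/DTT/glycerol buffer at room temperature for 30 min, then washed, crosslinked with 0.1% formaldehyde, proximity-ligated with BsaI/T4 ligase (1 h, 37 °C), PCR-amplified and sequenced on an Illumina NextSeq500.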

[2] = biological target: ETV5 (Homo sapiens, UniProt P41161 1-510); conditions: protein: recombinant; tags: N-terminal GST; dsDNA, one strand shown
Summary of the method: as §1

[3] = biological target: HSF1 (Homo sapiens, UniProt Q00613 1-529); conditions: protein: recombinant; tags: N-terminal GST; chain copies: 3; dsDNA, one strand shown
Summary of the method: as §1

[4] = biological target: T2, SPIC (Homo sapiens, UniProt Q8N5J4 1-248); conditions: protein: recombinant; tags: N-terminal GST; dsDNA, one strand shown
T2 sequence: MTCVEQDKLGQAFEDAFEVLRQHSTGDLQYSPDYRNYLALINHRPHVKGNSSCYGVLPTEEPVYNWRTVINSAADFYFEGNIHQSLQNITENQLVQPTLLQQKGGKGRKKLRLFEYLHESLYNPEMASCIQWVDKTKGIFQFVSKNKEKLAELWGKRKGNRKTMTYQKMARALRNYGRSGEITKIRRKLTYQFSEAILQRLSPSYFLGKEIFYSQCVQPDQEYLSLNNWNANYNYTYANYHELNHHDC
Summary of the method: as §1

[5] = biological target: ELF4 (Homo sapiens, UniProt Q99607 1-663); conditions: protein: recombinant; tags: N-terminal GST; dsDNA, one strand shown
Summary of the method: as §1

[6] = biological target: T3, ELK4 (Homo sapiens, UniProt P28324-2 1-405); conditions: protein: recombinant; tags: N-terminal GST; dsDNA, one strand shown
T3 sequence: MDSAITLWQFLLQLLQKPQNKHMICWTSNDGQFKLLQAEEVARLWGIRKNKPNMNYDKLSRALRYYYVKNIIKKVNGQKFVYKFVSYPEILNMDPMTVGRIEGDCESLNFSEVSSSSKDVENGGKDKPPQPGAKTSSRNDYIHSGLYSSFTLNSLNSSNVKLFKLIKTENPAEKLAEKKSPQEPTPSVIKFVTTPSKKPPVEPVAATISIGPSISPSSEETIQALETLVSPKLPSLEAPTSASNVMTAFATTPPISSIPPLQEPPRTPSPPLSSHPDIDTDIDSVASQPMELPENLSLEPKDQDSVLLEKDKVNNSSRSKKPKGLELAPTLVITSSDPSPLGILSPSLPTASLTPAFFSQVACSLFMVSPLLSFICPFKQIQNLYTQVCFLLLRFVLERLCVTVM
Summary of the method: as §1

[7] = biological target: T4, ETV2 (Homo sapiens, UniProt O00321 1-342); conditions: protein: recombinant; tags: N-terminal GST; dsDNA, one strand shown
T4 sequence: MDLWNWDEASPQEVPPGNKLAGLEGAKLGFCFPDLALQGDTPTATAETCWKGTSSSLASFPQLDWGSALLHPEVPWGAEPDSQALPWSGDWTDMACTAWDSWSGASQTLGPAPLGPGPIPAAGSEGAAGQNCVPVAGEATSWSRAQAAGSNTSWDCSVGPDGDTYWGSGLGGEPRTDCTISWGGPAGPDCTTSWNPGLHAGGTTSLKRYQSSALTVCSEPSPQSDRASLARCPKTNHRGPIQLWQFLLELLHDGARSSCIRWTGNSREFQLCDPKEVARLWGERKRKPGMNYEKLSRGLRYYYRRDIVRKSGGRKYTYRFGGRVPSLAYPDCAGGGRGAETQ
Summary of the method: as §1

[8] = biological target: T5, ELF3 (Homo sapiens, UniProt P78545 1-371); conditions: protein: recombinant; tags: N-terminal GST; dsDNA, one strand shown
T5 sequence: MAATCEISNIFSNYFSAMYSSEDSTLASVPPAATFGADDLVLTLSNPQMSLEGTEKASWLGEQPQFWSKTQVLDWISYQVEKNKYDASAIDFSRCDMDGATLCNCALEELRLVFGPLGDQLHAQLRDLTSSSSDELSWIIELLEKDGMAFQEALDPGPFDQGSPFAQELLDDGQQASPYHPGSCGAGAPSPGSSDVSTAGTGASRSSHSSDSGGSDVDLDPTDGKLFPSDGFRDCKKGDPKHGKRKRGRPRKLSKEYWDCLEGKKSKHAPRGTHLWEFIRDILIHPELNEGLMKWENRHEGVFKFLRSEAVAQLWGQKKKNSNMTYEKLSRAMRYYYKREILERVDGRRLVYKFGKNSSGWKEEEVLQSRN
Summary of the method: as §1

[9] = biological target: CRX (Homo sapiens, UniProt O43186 1-299); conditions: protein: recombinant; tags: N-terminal GST; dsDNA, one strand shown
Summary of the method: as §1

[10] = biological target: ETV1 (Homo sapiens, UniProt P50549 1-477); conditions: protein: recombinant; tags: N-terminal GST; dsDNA, one strand shown
Summary of the method: as §1

[11] = biological target: T6, ERF (Homo sapiens, UniProt P50548 1-548); conditions: protein: recombinant; tags: N-terminal GST; dsDNA, one strand shown
T6 sequence: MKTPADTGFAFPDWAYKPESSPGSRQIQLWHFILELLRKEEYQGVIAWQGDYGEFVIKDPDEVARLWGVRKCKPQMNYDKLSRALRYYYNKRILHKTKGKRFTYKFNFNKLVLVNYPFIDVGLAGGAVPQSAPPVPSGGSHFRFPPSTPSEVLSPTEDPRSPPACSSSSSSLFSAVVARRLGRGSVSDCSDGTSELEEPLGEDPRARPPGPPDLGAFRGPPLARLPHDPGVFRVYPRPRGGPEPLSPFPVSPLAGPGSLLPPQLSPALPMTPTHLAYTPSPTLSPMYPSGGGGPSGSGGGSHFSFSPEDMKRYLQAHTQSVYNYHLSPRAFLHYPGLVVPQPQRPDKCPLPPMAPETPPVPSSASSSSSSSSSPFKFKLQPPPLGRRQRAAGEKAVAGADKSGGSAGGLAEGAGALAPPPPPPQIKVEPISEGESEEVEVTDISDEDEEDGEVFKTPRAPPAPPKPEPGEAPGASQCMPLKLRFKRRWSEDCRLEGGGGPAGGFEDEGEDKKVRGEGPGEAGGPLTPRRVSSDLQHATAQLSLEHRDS
Summary of the method: as §1

[12] = biological target: T7, ETV3L (Homo sapiens, UniProt Q6ZN32 1-361); conditions: protein: recombinant; tags: N-terminal GST; dsDNA, one strand shown
T7 sequence: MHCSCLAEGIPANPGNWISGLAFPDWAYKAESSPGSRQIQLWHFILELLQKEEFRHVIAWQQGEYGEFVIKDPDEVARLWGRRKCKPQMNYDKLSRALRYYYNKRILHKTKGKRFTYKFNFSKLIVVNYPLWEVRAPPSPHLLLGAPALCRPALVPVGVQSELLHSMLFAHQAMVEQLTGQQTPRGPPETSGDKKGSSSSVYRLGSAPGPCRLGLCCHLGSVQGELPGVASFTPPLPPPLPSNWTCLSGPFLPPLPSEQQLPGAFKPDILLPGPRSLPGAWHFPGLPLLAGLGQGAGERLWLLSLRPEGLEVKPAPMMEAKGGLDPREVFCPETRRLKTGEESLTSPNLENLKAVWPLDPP
Summary of the method: as §1

[13] = biological target: T8, ETS2 (Homo sapiens, UniProt P15036 1-469); conditions: protein: recombinant; tags: N-terminal GST; dsDNA, one strand shown
T8 sequence: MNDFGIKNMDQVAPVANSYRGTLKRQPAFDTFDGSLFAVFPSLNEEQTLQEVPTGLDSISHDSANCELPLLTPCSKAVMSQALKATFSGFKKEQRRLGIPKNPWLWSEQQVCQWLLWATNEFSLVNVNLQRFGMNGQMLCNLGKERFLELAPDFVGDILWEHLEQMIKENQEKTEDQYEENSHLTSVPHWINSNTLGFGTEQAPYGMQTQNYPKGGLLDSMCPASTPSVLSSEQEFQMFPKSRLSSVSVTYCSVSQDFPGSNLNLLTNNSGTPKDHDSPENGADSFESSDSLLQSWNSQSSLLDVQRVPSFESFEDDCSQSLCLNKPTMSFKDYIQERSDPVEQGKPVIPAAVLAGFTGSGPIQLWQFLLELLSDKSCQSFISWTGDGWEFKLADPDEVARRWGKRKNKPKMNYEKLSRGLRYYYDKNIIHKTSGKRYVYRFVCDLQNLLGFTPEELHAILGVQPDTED
Summary of the method: as §1

[14] = biological target: T9, SPDEF (Homo sapiens, UniProt O95238 1-335); conditions: protein: recombinant; tags: N-terminal GST; dsDNA, one strand shown
T9 sequence: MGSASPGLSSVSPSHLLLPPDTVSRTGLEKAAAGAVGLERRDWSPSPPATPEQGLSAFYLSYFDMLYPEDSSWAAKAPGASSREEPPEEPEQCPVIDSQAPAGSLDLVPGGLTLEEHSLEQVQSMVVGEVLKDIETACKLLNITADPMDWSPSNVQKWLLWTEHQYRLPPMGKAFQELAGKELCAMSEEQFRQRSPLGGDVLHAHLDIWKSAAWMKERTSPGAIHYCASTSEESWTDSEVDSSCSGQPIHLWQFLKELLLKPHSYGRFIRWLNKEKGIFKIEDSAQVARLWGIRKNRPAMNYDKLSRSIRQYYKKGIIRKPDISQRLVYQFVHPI
Summary of the method: as §1

[15] = biological target: T10, ETV7 (Homo sapiens, UniProt Q9Y603 1-341); conditions: protein: recombinant; tags: N-terminal GST; dsDNA, one strand shown
T10 sequence: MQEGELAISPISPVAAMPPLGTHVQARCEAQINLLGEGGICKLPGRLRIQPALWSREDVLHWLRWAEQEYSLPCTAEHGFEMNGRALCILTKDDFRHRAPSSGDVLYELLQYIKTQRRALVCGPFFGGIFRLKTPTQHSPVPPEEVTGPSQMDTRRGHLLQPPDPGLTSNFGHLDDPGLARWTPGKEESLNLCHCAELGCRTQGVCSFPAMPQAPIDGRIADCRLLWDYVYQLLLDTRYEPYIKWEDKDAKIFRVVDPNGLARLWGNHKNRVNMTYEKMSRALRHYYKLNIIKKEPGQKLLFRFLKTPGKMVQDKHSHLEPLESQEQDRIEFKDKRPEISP
Summary of the method: as §1

[16] = biological target: T11, ELF5 (Homo sapiens, UniProt Q9UKW6-2 1-255); conditions: protein: recombinant; tags: N-terminal GST; dsDNA, one strand shown
T11 sequence: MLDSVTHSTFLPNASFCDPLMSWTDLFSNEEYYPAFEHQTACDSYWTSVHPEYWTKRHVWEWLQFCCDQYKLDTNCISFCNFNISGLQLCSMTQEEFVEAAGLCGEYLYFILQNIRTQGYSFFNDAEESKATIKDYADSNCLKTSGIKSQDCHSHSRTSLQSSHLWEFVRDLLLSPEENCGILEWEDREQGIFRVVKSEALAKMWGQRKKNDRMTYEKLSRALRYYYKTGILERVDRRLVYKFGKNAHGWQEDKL
Summary of the method: as §1

[17] = biological target: T12, ETV3 (Homo sapiens, UniProt P41162-2 1-143); conditions: protein: recombinant; tags: N-terminal GST; dsDNA, one strand shown
T12 sequence: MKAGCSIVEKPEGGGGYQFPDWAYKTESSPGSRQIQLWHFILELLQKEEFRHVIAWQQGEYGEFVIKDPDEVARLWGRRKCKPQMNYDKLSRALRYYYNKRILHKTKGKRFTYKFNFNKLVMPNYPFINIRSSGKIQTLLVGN
Summary of the method: as §1

[18] = biological target: ETV6 (Homo sapiens, UniProt P41212 1-452); conditions: protein: recombinant; tags: N-terminal GST; dsDNA, one strand shown
Summary of the method: as §1

Sequence of HSF1 (Q00613 whole entry): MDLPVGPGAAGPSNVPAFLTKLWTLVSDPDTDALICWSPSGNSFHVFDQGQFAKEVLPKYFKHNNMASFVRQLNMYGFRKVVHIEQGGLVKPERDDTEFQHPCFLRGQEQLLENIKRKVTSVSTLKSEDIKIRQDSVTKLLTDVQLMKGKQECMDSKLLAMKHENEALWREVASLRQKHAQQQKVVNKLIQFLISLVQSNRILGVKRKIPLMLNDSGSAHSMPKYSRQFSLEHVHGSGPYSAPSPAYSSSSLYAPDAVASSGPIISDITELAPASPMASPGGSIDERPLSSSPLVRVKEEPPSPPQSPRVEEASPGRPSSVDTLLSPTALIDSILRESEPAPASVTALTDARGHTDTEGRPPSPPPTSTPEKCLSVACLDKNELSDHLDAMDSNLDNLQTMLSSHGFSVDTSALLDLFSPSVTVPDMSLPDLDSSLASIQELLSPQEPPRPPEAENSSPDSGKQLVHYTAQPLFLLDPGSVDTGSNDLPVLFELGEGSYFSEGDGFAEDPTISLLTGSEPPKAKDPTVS
Sequence of ETV6 (P41212 whole entry): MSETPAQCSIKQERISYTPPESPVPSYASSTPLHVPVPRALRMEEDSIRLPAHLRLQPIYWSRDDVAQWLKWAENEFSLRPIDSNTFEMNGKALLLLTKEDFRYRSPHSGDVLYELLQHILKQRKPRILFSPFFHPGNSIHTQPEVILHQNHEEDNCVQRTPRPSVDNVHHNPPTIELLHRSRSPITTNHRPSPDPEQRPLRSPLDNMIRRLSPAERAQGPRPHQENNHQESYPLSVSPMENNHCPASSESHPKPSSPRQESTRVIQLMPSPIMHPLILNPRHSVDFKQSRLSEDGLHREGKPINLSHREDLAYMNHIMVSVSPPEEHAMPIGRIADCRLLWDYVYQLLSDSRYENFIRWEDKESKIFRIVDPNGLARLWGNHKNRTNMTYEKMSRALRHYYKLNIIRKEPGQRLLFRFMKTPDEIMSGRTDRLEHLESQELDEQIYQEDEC
Sequence of CRX (O43186 whole entry): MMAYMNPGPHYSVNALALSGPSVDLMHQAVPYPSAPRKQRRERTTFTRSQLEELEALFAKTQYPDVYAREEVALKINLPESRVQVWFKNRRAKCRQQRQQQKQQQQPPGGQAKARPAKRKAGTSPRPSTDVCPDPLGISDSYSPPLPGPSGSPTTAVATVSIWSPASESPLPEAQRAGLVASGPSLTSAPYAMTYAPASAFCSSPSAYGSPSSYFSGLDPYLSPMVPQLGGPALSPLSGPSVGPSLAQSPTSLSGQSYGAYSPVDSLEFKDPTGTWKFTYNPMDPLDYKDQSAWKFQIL
Sequence of ETV1 (P50549 whole entry): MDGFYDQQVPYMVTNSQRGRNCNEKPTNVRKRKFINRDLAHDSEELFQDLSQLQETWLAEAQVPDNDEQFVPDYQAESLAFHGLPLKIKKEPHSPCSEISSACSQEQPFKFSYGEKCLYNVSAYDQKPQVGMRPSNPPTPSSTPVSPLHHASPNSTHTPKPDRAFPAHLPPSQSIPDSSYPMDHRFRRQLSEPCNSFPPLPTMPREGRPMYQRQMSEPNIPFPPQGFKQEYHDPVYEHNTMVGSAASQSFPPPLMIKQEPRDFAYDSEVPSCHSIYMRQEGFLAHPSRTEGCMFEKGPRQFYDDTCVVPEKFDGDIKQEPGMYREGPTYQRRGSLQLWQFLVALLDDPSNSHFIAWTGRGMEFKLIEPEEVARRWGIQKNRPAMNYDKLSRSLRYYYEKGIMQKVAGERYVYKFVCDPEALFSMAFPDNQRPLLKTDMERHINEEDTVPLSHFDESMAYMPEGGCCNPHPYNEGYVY
Sequence of ELF4 (Q99607 whole entry): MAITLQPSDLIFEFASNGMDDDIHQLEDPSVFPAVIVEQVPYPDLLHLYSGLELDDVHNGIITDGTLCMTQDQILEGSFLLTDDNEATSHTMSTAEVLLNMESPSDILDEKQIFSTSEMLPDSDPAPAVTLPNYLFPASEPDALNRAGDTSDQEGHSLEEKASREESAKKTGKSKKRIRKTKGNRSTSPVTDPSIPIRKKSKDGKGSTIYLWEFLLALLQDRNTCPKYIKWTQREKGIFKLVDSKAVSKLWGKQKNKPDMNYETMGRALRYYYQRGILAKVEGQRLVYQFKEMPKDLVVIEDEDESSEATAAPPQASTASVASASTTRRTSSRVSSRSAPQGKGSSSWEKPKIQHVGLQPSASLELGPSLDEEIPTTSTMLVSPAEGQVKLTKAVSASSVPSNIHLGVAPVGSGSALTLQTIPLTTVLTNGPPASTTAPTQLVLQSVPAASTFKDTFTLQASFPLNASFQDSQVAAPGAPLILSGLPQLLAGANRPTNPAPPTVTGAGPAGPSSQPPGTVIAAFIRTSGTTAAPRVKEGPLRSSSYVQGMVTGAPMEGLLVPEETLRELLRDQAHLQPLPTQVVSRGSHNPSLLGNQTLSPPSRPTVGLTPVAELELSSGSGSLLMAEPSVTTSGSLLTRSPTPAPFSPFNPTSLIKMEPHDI
Sequence of ETV5 (P41161 whole entry): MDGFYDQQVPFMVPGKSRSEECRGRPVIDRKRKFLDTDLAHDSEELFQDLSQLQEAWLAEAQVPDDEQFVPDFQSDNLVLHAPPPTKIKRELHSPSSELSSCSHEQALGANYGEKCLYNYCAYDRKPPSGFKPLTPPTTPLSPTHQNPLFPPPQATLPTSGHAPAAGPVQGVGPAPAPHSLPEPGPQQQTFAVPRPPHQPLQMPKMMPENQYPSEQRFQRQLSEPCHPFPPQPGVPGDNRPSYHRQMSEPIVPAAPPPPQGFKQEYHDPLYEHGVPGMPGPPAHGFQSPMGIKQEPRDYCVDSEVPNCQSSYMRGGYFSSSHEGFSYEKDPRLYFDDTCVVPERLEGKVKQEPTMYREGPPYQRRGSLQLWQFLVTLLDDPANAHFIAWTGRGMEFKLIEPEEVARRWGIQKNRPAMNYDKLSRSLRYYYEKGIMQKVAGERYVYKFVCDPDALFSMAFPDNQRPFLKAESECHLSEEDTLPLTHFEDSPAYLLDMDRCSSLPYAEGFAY

Question: With TCCTGA as the sequence, how does the binding signal [1] read?
Answer: 1.31 fold enrichment (6-mer frequency, TF over GST control)

Question: And the binding signal [2]?
Answer: 1.53 fold enrichment (6-mer frequency, TF over GST control)

Question: What about the binding signal [3] of the same sequence?
Answer: 1.57 fold enrichment (6-mer frequency, TF over GST control)

Question: And the binding signal [4]?
Answer: 1.32 fold enrichment (6-mer frequency, TF over GST control)

Question: What about the binding signal [5] of the same sequence?
Answer: 1.39 fold enrichment (6-mer frequency, TF over GST control)

Question: And the binding signal [6]?
Answer: 1.29 fold enrichment (6-mer frequency, TF over GST control)

Question: And the binding signal [7]?
Answer: 1.66 fold enrichment (6-mer frequency, TF over GST control)

Question: What about the binding signal [8] of the same sequence?
Answer: 1.39 fold enrichment (6-mer frequency, TF over GST control)

Question: And the binding signal [9]?
Answer: 1.25 fold enrichment (6-mer frequency, TF over GST control)

Question: And the binding signal [10]?
Answer: 1.49 fold enrichment (6-mer frequency, TF over GST control)

Question: And the binding signal [11]?
Answer: 1.26 fold enrichment (6-mer frequency, TF over GST control)

Question: And the binding signal [12]?
Answer: 1.43 fold enrichment (6-mer frequency, TF over GST control)

Question: What about the binding signal [13] of the same sequence?
Answer: 1.59 fold enrichment (6-mer frequency, TF over GST control)

Question: What about the binding signal [14] of the same sequence?
Answer: 1.69 fold enrichment (6-mer frequency, TF over GST control)

Question: And the binding signal [15]?
Answer: 1.32 fold enrichment (6-mer frequency, TF over GST control)

Question: What about the binding signal [16] of the same sequence?
Answer: 1.92 fold enrichment (6-mer frequency, TF over GST control)

Question: What about the binding signal [17] of the same sequence?
Answer: 1.71 fold enrichment (6-mer frequency, TF over GST control)

Question: And the binding signal [18]?
Answer: 1.51 fold enrichment (6-mer frequency, TF over GST control)
